Results taken from paper PMC7862700, “An all-to-all approach to the identification of sequence-specific readers for epigenetic DNA modifications on cytosine”.

Legend:
Test in all cases: DAPPL (digital affinity profiling via proximity ligation, sequencing); 10 mM Tris-HCl pH 7.5, 50 mM NaCl, 1 mM DTT, 4% glycerol, room temperature, 30 min; GST-TFs on glutathione beads, 16-mer random dsDNA library, 0.1% formaldehyde crosslink after washing; high values mean tight binding
Settings in all cases: protein: recombinant; tags: N-terminal GST; dsDNA, one strand shown
ERF = target: T1, ERF (Homo sapiens, UniProt P50548 1-548)
T1 sequence: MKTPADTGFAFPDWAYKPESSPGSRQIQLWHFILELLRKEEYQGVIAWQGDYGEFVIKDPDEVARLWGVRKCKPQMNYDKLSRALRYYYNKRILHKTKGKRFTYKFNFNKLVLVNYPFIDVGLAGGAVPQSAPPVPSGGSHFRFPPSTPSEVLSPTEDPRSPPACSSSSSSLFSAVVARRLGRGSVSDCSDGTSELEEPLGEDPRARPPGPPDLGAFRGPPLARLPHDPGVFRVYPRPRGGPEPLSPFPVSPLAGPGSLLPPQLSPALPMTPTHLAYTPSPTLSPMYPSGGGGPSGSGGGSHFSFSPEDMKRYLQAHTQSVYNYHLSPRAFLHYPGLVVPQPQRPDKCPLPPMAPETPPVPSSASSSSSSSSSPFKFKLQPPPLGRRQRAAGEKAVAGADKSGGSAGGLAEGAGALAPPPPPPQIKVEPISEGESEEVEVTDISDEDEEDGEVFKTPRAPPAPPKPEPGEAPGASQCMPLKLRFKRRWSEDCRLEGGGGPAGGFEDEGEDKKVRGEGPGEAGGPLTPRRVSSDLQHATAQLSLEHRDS
How it was run: (§1)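 In yeast, human transcription factors were expressed with a GST fusion, then pulled down on glutathione beads and given DNA barcodes. Pooled with a tag-only sample, they were exposed to 200 nmole of a 16-mer random double-stranded DNA library (Tris/NaCl/DTT/glycerol buffer, room temperature, 30 min), washed, crosslinked with 0.1% formaldehyde, proximity-ligated using BsaI/T4 ligase for 1 h at 37 °C, PCR-amplified and read on an Illumina NextSeq500. Each hexamer's frequency of reads for a factor, divided by the matching frequency for the tag-only sample, gives the binding signal.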

ETV3L = target: T2, ETV3L (Homo sapiens, UniProt Q6ZN32 1-361)
T2 sequence: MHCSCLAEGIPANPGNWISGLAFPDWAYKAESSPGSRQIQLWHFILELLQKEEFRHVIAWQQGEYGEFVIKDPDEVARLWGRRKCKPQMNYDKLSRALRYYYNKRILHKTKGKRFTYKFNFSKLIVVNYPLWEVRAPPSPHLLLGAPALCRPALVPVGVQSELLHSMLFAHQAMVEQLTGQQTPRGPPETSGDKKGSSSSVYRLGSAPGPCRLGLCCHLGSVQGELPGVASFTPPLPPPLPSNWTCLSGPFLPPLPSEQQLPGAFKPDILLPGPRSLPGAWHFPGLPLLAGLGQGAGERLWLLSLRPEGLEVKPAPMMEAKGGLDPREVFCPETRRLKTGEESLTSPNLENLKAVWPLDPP
How it was run: as §1

ETS2 = target: T3, ETS2 (Homo sapiens, UniProt P15036 1-469)
T3 sequence: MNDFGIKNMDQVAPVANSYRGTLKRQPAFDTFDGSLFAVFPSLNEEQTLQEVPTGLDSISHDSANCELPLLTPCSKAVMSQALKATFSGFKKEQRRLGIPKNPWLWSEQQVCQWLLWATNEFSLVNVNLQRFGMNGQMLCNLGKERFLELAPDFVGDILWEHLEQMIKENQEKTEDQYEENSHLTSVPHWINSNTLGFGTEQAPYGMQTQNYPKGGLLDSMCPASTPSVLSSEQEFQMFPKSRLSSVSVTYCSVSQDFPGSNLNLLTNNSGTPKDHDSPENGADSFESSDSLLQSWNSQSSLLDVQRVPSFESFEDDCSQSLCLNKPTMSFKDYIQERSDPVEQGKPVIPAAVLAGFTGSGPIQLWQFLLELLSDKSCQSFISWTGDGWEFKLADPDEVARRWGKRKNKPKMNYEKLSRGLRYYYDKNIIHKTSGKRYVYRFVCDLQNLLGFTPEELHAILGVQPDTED
How it was run: as §1

SPDEF = target: T4, SPDEF (Homo sapiens, UniProt O95238 1-335)
T4 sequence: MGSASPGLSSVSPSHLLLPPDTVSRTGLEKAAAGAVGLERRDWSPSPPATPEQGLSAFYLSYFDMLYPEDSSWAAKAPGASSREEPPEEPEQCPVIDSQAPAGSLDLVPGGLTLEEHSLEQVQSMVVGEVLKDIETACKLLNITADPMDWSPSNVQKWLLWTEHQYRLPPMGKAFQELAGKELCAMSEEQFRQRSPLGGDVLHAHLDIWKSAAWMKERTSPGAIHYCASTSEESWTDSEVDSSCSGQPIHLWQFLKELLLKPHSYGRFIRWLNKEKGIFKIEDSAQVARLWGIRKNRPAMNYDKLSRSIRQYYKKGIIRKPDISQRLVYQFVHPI
How it was run: as §1

ETV7 = target: T5, ETV7 (Homo sapiens, UniProt Q9Y603 1-341)
T5 sequence: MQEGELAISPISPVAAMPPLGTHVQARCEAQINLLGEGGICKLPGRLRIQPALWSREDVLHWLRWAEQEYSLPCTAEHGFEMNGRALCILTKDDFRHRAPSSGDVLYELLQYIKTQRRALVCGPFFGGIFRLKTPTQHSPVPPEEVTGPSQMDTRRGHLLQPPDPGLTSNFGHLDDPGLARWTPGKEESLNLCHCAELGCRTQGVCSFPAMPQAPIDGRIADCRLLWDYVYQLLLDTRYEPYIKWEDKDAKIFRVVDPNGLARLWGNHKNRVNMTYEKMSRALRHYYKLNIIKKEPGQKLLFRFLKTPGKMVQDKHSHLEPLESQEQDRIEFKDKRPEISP
How it was run: as §1

ELF5 = target: T6, ELF5 (Homo sapiens, UniProt Q9UKW6-2 1-255)
T6 sequence: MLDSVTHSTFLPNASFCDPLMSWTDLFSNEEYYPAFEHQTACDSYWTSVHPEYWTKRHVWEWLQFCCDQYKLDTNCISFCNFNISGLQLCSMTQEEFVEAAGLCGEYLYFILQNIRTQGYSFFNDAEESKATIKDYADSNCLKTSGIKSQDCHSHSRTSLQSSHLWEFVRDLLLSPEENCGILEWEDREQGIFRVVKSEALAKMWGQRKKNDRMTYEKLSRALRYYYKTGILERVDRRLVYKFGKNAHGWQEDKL
How it was run: as §1

ETV3 = target: T7, ETV3 (Homo sapiens, UniProt P41162-2 1-143)
T7 sequence: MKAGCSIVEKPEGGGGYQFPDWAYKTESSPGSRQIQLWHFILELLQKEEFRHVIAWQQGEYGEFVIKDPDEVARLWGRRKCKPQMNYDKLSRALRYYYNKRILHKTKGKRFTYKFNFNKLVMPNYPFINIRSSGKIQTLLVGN
How it was run: as §1

ETV6 = ETV6 (Homo sapiens, UniProt P41212 1-452)
How it was run: as §1

Sequence of ETV6 (P41212 whole entry): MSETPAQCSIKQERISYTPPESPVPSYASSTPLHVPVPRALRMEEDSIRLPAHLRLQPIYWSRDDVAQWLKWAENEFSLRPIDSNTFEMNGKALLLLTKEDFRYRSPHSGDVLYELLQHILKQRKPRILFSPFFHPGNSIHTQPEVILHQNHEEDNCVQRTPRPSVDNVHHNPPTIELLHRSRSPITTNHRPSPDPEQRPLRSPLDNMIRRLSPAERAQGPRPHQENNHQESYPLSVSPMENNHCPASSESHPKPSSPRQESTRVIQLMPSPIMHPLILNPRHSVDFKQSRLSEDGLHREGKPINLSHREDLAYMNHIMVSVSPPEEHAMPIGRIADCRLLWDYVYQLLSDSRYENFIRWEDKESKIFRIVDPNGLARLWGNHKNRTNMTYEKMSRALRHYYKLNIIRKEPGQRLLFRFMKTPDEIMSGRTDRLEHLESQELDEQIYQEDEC

| Sequence | binding signal (ERF) | binding signal (ETV3L) | binding signal (ETS2) | binding signal (SPDEF) | binding signal (ETV7) | binding signal (ELF5) | binding signal (ETV3) | binding signal (ETV6) |
| --- | --- | --- | --- | --- | --- | --- | --- | --- |
| GTTAAG | 1.03 fold enrichment (6-mer frequency, TF over GST control) | 1.01 fold enrichment (6-mer frequency, TF over GST control) | 1.04 fold enrichment (6-mer frequency, TF over GST control) | 1.05 fold enrichment (6-mer frequency, TF over GST control) | 1.02 fold enrichment (6-mer frequency, TF over GST control) | 1.07 fold enrichment (6-mer frequency, TF over GST control) | 1.18 fold enrichment (6-mer frequency, TF over GST control) | 1.02 fold enrichment (6-mer frequency, TF over GST control) |
| AAGGAA | 1.23 fold enrichment (6-mer frequency, TF over GST control) | 1.3 fold enrichment (6-mer frequency, TF over GST control) | 1.34 fold enrichment (6-mer frequency, TF over GST control) | 1.22 fold enrichment (6-mer frequency, TF over GST control) | 1.28 fold enrichment (6-mer frequency, TF over GST control) | 2.15 fold enrichment (6-mer frequency, TF over GST control) | 1.37 fold enrichment (6-mer frequency, TF over GST control) | 1.41 fold enrichment (6-mer frequency, TF over GST control) |
| TGAAAA | 1.04 fold enrichment (6-mer frequency, TF over GST control) | 1.07 fold enrichment (6-mer frequency, TF over GST control) | 1.11 fold enrichment (6-mer frequency, TF over GST control) | 1.01 fold enrichment (6-mer frequency, TF over GST control) | 1.07 fold enrichment (6-mer frequency, TF over GST control) | 1.06 fold enrichment (6-mer frequency, TF over GST control) | – | – |
| CCTGTG | 1.08 fold enrichment (6-mer frequency, TF over GST control) | 1.02 fold enrichment (6-mer frequency, TF over GST control) | 1.03 fold enrichment (6-mer frequency, TF over GST control) | 1.02 fold enrichment (6-mer frequency, TF over GST control) | 1.07 fold enrichment (6-mer frequency, TF over GST control) | 1.06 fold enrichment (6-mer frequency, TF over GST control) | 1.07 fold enrichment (6-mer frequency, TF over GST control) | 1.06 fold enrichment (6-mer frequency, TF over GST control) |
| CTCGTG | 1.12 fold enrichment (6-mer frequency, TF over GST control) | 1.01 fold enrichment (6-mer frequency, TF over GST control) | 1.13 fold enrichment (6-mer frequency, TF over GST control) | 1.07 fold enrichment (6-mer frequency, TF over GST control) | 1.12 fold enrichment (6-mer frequency, TF over GST control) | 1.11 fold enrichment (6-mer frequency, TF over GST control) | 1.08 fold enrichment (6-mer frequency, TF over GST control) | 1.02 fold enrichment (6-mer frequency, TF over GST control) |
| GGAAAA | 1.12 fold enrichment (6-mer frequency, TF over GST control) | 1.31 fold enrichment (6-mer frequency, TF over GST control) | 1.27 fold enrichment (6-mer frequency, TF over GST control) | 1.12 fold enrichment (6-mer frequency, TF over GST control) | 1.26 fold enrichment (6-mer frequency, TF over GST control) | 1.67 fold enrichment (6-mer frequency, TF over GST control) | 1.31 fold enrichment (6-mer frequency, TF over GST control) | 1.53 fold enrichment (6-mer frequency, TF over GST control) |
| ATGTAC | 1.19 fold enrichment (6-mer frequency, TF over GST control) | 1.32 fold enrichment (6-mer frequency, TF over GST control) | 1.42 fold enrichment (6-mer frequency, TF over GST control) | 1.67 fold enrichment (6-mer frequency, TF over GST control) | 1.41 fold enrichment (6-mer frequency, TF over GST control) | 1.28 fold enrichment (6-mer frequency, TF over GST control) | 1.19 fold enrichment (6-mer frequency, TF over GST control) | 1.32 fold enrichment (6-mer frequency, TF over GST control) |
| GGCACT | 1.26 fold enrichment (6-mer frequency, TF over GST control) | 1.27 fold enrichment (6-mer frequency, TF over GST control) | 1.24 fold enrichment (6-mer frequency, TF over GST control) | 1.24 fold enrichment (6-mer frequency, TF over GST control) | 1.26 fold enrichment (6-mer frequency, TF over GST control) | 1.11 fold enrichment (6-mer frequency, TF over GST control) | 1.29 fold enrichment (6-mer frequency, TF over GST control) | 1.31 fold enrichment (6-mer frequency, TF over GST control) |
| CTATGT | 1.08 fold enrichment (6-mer frequency, TF over GST control) | 1.06 fold enrichment (6-mer frequency, TF over GST control) | 1.16 fold enrichment (6-mer frequency, TF over GST control) | 1.12 fold enrichment (6-mer frequency, TF over GST control) | 1.3 fold enrichment (6-mer frequency, TF over GST control) | 1.1 fold enrichment (6-mer frequency, TF over GST control) | 1.15 fold enrichment (6-mer frequency, TF over GST control) | – |
